Results as given in PubChem BioAssay (NCATS).
Where “and” joins values, the source holds several entries; their conditions need not be identical. Identical values can stand only once. Records with an inconclusive call do not appear. Unmarked numbers belong to inactive results. Calls of active or inactive are those of the source. Calls come from the whole dose curve.

The compounds below were run against Bile acid receptor (Homo sapiens) (UniProt Q96RI1) (assay: qHTS assay for small molecule agonists of farnesoid X receptor signaling (AID 588527;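 note: 0% = vehicle basal and 100% = reference agonist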)). Conditions: HEK293T FXR-UAS-bla, beta-lactamase ratio, 16 h; active compounds read high.
Procedure, shortened: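 FXR-UAS-bla HEK293T cells (10% dialyzed FBS) preincubated 5-7 h at 37 C, then compounds at up to 92 uM for 16 h at 37 C. CCF4 beta-lactamase read-out after 2 h RT. Normalized to chenodeoxycholic acid (100 uM) and DMSO; Hill fit gave EC50 and efficacy.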

Chain of Bile acid receptor (Homo sapiens) (Q96RI1 whole entry, looked up): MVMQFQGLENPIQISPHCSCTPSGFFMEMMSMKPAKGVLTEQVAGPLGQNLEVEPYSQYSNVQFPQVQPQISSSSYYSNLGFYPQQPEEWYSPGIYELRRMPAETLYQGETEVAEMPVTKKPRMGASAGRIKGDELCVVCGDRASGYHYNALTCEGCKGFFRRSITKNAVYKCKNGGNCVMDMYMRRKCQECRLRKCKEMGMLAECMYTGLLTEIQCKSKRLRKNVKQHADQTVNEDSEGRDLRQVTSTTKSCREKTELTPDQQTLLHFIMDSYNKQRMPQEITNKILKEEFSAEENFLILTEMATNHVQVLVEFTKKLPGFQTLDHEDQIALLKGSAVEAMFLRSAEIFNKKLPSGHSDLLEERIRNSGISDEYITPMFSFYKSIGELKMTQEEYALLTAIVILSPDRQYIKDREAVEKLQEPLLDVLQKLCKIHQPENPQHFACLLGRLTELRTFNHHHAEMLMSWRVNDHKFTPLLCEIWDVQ

Which activation does the source give for `O=C(OCc1ccccc1)c1ccc(O)cc1` here?
Its activation is 1.11%.

How did the activation turn out when `CN(C)c1ccc(C(=C2C=CC(=[N+](C)C)C=C2)c2ccc(N(C)C)cc2)cc1` was run?
The activation was -3.58% and -3.47%.

Which activation does the source give for `CN(C)C(=S)SC(=S)N(C)C` here?
The activation was 1.4%.

`CC/C(=C(/CC)c1ccc(O)cc1)c1ccc(O)cc1` was tested. Which activation did it give?
Its activation is 2% and 5.54%.

With `Cc1cc(C(C)(C)C)c(O)c(C(C)(C)C)c1` as the compound, how does the activation read?
Its activation is 9.91% and 2.64%.

With `CCOc1ccc(NC(C)=O)cc1` as the compound, how does the activation read?
Its activation is 0.406% and 4.82%.

With `Cc1c(N(C)C)c(=O)n(-c2ccccc2)n1C` as the compound, how does the activation read?
Its activation is -2.31%.

With `O=C1C(c2[nH]c3ccccc3c2O)=Nc2ccccc21` as the compound, how does the activation read?
The activation was 0.121%.

`CCOc1ccccc1C(N)=O` was tested. Which activation did it give?
Its activation is -0.664%.

For `COc1ccc2cc3[n+](cc2c1OC)CCc1cc2c(cc1-3)OCO2`, which activation is on record?
Its activation is -1.09%.

For `CCN(CC)CCOc1ccc(/C(=C(\Cl)c2ccccc2)c2ccccc2)cc1`, which activation is on record?
Its activation is 1.52%.

With `CC(O)COc1ccccc1` (stereo unspecified) as the compound, how does the activation read?
Its activation is -2.72%.

Which activation does the source give for `CCOP(=S)(OCC)O/N=C(\C#N)c1ccccc1` here?
Its activation is 8.69%.

`Cc1ccc(O)cc1` was tested. Which activation did it give?
The activation was -0.678%.

Which activation does the source give for `O=c1ccc2ccccc2o1` here?
Its activation is 2.18% and -1.67%.

How did the activation turn out when `O=C1c2cccc(O)c2C(=O)c2c(O)cccc21` was run?
The activation was -5%.

With `O=C(Nc1ccc(Cl)cc1)Nc1ccc(Cl)c(Cl)c1` as the compound, how does the activation read?
Its activation is 1.41%.

How did the activation turn out when `Oc1c(Cl)cc(Cl)cc1Sc1cc(Cl)cc(Cl)c1O` was run?
Its activation is -0.242%.

Which activation does the source give for `CCN(CC)C(=O)c1cccc(C)c1` here?
Its activation is 0.006% and -2.52%.

How did the activation turn out when `c1ccc2[nH]c(-c3cscn3)nc2c1` was run?
Its activation is -0.341% and 3.24%.

What follows are compounds tested against Peroxisome proliferator-activated receptor delta (Homo sapiens) (UniProt Q03181) (assay: qHTS assay for small molecule agonists of peroxisome proliferator-activated receptor delta signaling (AID 588534;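 note: 0% = DMSO basal wells and 100% = positive control agonist at 10 µM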)). Conditions: HEK293T PPARdelta-UAS-bla, beta-lactamase ratio, 18 h; series mostly up to 76.7 µM; activation: at the top concentration.
Procedure, shortened: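 Agonist-mode qHTS; reporter cells, 5 hrs 37 C pre-incubation; compound titration, 18 hrs 37 C; CCF4 dye, 2 hrs RT; fluorescence read. EC50/efficacy via Hill fit.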

Chain of Peroxisome proliferator-activated receptor delta (Homo sapiens) (Q03181 whole entry, looked up): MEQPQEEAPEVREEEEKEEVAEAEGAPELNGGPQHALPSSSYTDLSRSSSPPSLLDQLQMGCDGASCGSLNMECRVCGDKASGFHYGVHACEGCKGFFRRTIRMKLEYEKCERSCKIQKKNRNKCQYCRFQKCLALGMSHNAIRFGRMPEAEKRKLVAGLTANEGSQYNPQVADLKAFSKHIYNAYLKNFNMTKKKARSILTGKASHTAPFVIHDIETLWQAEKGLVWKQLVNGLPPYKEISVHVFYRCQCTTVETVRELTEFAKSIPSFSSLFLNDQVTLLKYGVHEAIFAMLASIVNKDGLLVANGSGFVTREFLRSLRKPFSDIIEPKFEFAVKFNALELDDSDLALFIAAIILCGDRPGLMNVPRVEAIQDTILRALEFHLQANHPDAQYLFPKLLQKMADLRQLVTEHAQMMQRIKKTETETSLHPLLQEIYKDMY

With `COc1cccc2c1C(=O)c1c(O)c3c(c(O)c1C2=O)C[C@@](O)(C(C)=O)C[C@@H]3O[C@H]1C[C@H](N)[C@H](O)[C@H](C)O1` as the compound, how does the “activation” value read?
The value was -2.47%.

`CN(C)C(=S)SC(=S)N(C)C` was tested. Which “activation” value did it give?
The value was -0.599%.

With `O=C1O[C@H]([C@@H](O)CO)C(O)=C1O` as the compound, how does the outcome read?
Its outcome is “inactive”.

`NS(=O)(=O)c1cc(C(=O)O)c(NCc2ccco2)cc1Cl` was tested. Which outcome did it give?
Its outcome is “inactive”.

With `Cc1cc(C(C)(C)C)c(O)c(C(C)(C)C)c1` as the compound, how does the outcome read?
Its outcome is “inactive”.

Which “activation” value does the source give for `O=C(CCl)c1ccc(Cl)cc1Cl` here?
The value was -3.5%.

With `Cc1c(N(C)C)c(=O)n(-c2ccccc2)n1C` as the compound, how does the outcome read?
Its outcome is “inactive”.

With `O=C1C(c2[nH]c3ccccc3c2O)=Nc2ccccc21` as the compound, how does the “activation” value read?
The value was -7.81%.

`CCOc1ccccc1C(N)=O` was tested. Which “activation” value did it give?
Its value is 6.61%.

Which “activation” value does the source give for `C=C[C@@]1(C)CC(=O)[C@]2(O)[C@@]3(C)[C@@H](O)CCC(C)(C)[C@@H]3[C@H](O)[C@H](OC(C)=O)[C@@]2(C)O1` here?
Its value is 1.54%.

For `CCCCCCCC/C=C\CCCCCCCCN`, which “activation” value is on record?
The value was -5.04%.

For `Nc1ccc(N=Nc2ccccc2)c(N)n1`, which outcome is on record?
Its outcome is “inactive”.

Which “activation” value does the source give for `COc1ccc(C(Cl)=C(c2ccc(OC)cc2)c2ccc(OC)cc2)cc1` here?
The value was -1.92%.

`CC(O)COc1ccccc1` (stereo unspecified) was tested. Which “activation” value did it give?
Its value is 1.3%.

Which “activation” value does the source give for `CCOP(=S)(OCC)O/N=C(\C#N)c1ccccc1` here?
The value was 13.8%.

For `Cc1ccc(O)cc1`, which “activation” value is on record?
Its value is -2.24%.

How did the outcome turn out when `C/C=C/c1ccc(O)c(OC)c1` was run?
The outcome was “inactive”.

For `CCCCCC(N)=O`, which “activation” value is on record?
Its value is 5.04%.

Which “activation” value does the source give for `CCCCC(CC)COC(=O)C(C#N)=C(c1ccccc1)c1ccccc1` (stereo unspecified) here?
The value was 3.81%.

How did the “activation” value turn out when `CCCCCCCCCCCC[N+](C)(C)Cc1ccccc1` was run?
Its value is -10.6%.

`C#C[C@]1(O)CC[C@H]2[C@@H]3CCc4cc(O)ccc4[C@H]3CC[C@@]21C` was tested. Which outcome did it give?
The outcome was “inactive”.

With `O=C1c2cccc(O)c2C(=O)c2c(O)cccc21` as the compound, how does the “activation” value read?
Its value is -10.2%.

How did the “activation” value turn out when `CC(=O)OC/C=C(C)/C=C/C=C(C)/C=C/C1=C(C)CCCC1(C)C` was run?
The value was -10.3%.

With `CC(=O)Oc1ccc(C(c2ccc(OC(C)=O)cc2)c2ccccn2)cc1` as the compound, how does the “activation” value read?
Its value is -12%.

`Nc1ccc(S(=O)(=O)Nc2nccs2)cc1` was tested. Which “activation” value did it give?
The value was -2.34%.

For `CCN(CC)C(=O)c1cccc(C)c1`, which outcome is on record?
Its outcome is “inactive”.

Which outcome does the source give for `c1ccc2[nH]c(-c3cscn3)nc2c1` here?
Its outcome is “inactive”.

With `NCCNc1cccc2ccccc12` as the compound, how does the “activation” value read?
Its value is -4.37%.

For `CN(C)C(=O)Nc1ccc(Cl)c(Cl)c1`, which “activation” value is on record?
The value was -4.63%.

How did the “activation” value turn out when `CC1(C)[C@@H]2CC[C@@]1(C)C(=O)C2` was run?
Its value is -4.9%.

With `FC(F)(F)C(Cl)Br` (stereo unspecified) as the compound, how does the “activation” value read?
Its value is 9.14%.
